# Reference: PubChem BioAssay (NCATS)
# Inconclusive results are not listed. A number with no mark means an inactive call. Activity calls are given as the source filed them. The call rests on the fitted dose curve; in most records, active means well fitted cell-killing curve with a large enough effect; inconclusive means small, poorly fitted or top-dose-only effect, or effect the other way; inactive means flat fitted curve, though single readings scatter.
# Test: Cell Viability - HUV-EC-C (AID 542); further: nearly all actives have a fitted effect of over 35% in size
# Conditions: HUV-EC-C endothelial cell viability, qHTS; series mostly up to 92.2 µM; activity change, negative = cytotoxicity: at the top concentration
# From the text: NIH Chemical Genomics Center [NCGC]
# NIH Molecular Libraries Screening Centers Network [MLSCN]
# National Institutes of Environmental Health Sciences [NIEHS]
# National Toxicology Program [NTP]
# We have developed a 1536-well cell-based assay for quantitative high throughput screening (qHTS) against a number of cell lines to determine in vitro cytotoxicity of small molecules. This particular assay uses the HUV-EC-C cell line which is derived from normal human vascular endothelial cells.
# NCGC Assay Protocol Summary:
# The CellTiter-Glo luminescent cell viability assay (Promega) is a homogeneous method to measure the number of viable cells in culture. The end point readout of this assay is based on quantitation of intracellular ATP, an indicator of metabolic activity, using the luciferase reaction. Luciferase catalyzes the oxidation of beetle Luciferin to oxyluciferin and light in the presence of ATP. The luminescent signal is proportional to amount of ATP present.
# Using the CellTiter-Glo luminescent cell viability assay, the amount of cellular ATP was measured in the HUV-EC-C cell line with complete culture medium following compound treatment for 40 hours. The assay was performed in opaque white Kalypsys 1536-well plates. In the screen, tamoxifen and doxorubicin were used as positive controls. Library compounds were measured for their ability to cause acute toxicity in the cell line, as reflected by a decrease in intracellular ATP levels, in a concentration-dependent manner. […] AC50 values were determined from concentration-response data modeled with the standard Hill equation.
# qHTS protocol for CellTiter Glo HUV-EC-C cellular assay
# [Step] [Parameter] [Value] [Description]
# 1. Reagent; 5 uL; 1000 HUV-EC-C cells/well
# 2. Time; 5 hr; 37 °C incubation
# 4. Controls; 23 nL; Tamoxifen 0.34 uM to 100 uM & Doxorubicin 0.02 nM to 100 uM
# 5. Time; 40 hr; 37 °C incubation
# 6. Reagent; 5 uL; CellTiter Glo reagent
# 7. Time; 20 min; Room Temperature
# 8. Detection; Luminescence; Viewlux plate reader
# Keywords: cell viability, cytotoxicity, HUV-EC-C cell line, luminescence, NTPHTS, NTPHTS_NCGC, NIEHS, EPA, DSSTox, MLSMR, MLSCN, NIH Roadmap, qHTS, NCGC
# On the % scale 0 is the no-effect control and ±100 the full control effect; potency means the concentration at half of the fitted maximal effect.
Compound,"activity change, negative = cytotoxicity [%]",Potency
CCCCCCCCc1ccc(O)cc1,-3.26,
Nc1ccc(Sc2ccc(N)cc2)cc1,-12.9,
COC(C)(C)CCCC(C)C/C=C/C(C)=C/C(=O)OC(C)C (stereo unspecified),6.54,
CCOCCOC(C)=O,-6.34,
Nc1ccc(Cl)cc1N,-22.9,
COc1ccc(C(c2ccc(OC)cc2)C(Cl)(Cl)Cl)cc1,,inactive
C1CCC(NC2CCCCC2)CC1,,inactive
O=[N+]([O-])c1c(Cl)c(Cl)cc(Cl)c1Cl,4.34,
CCCCC(CC)COC(=O)c1ccccc1C(=O)OCC(CC)CCCC (stereo unspecified),-4.06,
c1cc2ccc3cccc4ccc(c1)c2c34,-6.32,
O=[N+]([O-])c1c2ccccc2cc2ccccc12,-35.2,
O=C(O)COc1ccccc1,3.63,
O=C(O)C(Cl)Cl,-0.661,
Nc1ccc([N+](=O)[O-])cc1,4.83,
O=[N+]([O-])c1cc([N+](=O)[O-])c2ccccc2c1,-1.19,
Cc1cc(O)ccc1Cl,-5.46,
CN(C)[C@@H]1C(=O)C(C(N)=O)=C(O)[C@@]2(O)C(=O)C3=C(O)c4c(O)cccc4[C@@](C)(O)[C@H]3[C@H](O)[C@@H]12,13.8,
CCOP(=O)(NC(C)C)Oc1ccc(SC)c(C)c1 (stereo unspecified),-5.69,
CC(C)(O)C(=O)Nc1ccc([N+](=O)[O-])c(C(F)(F)F)c1,1.77,
CC(=O)[O][Hg][c]1ccccc1,,1260 nM (active)
C=CC(=O)NCNC(=O)C=C,6.38,
O=S(=O)(c1ccc(Cl)cc1)c1ccc(Cl)cc1,,inactive
OCCCBr,-0.452,
CCCCOC(=O)c1ccccc1C(=O)OCc1ccccc1,6.19,
Nc1ccc(Cl)cc1,-4.26,
CN(C)NC(=O)CCC(=O)O,6.59,
